Measurements taken from PubChem BioAssay AID1159580 (chemical genetic matrix, 2015).
Out of some 5,500 compounds screened, about 2,000 (36%) were called active. About 18% were inconclusive and are not listed. Rule as the data show it: active = normalized growth mostly below about 0.91 (no sharp cut-off); inconclusive = no clear call, values can overlap the other calls; inactive = mostly above about 0.92. This is one part of the list.

Test: chemical genetic growth profiling, strain panel (AID 1159580);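 also: tested at 20 µM; growth read once vehicle control cultures reached saturation at 30 °C; 1 = growth at the plate median or of vehicle wells; lower values mean less growth of the strain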
Conditions: growth OD

Measured: normalized growth

COc1cc(O)ccc1C(C)=O
inactive: S. cerevisiae deletion strains, locus YJR043C, strain POL32, hits give low values 0.977 | S. cerevisiae deletion strains, locus YJR066W, strain TOR1, hits give low values 0.957 | S. cerevisiae deletion strains, locus YJR075W, strain HOC1, hits give low values 0.966 | S. cerevisiae deletion strains, locus YKL009W, strain mrt4, hits give low values 0.999 | S. cerevisiae deletion strains, locus YKL068W, hits give low values 0.974 | S. cerevisiae deletion strains, locus YKL085W, strain MDH1 (second series), hits give low values 0.986 | S. cerevisiae deletion strains, locus YKL085W, strain MDH1, hits give low values 0.986 | S. cerevisiae deletion strains, locus YKL160W, strain elf1, hits give low values 1.02 | S. cerevisiae deletion strains, locus YKL190W, strain CNB1, hits give low values 0.995 | S. cerevisiae deletion strains, locus YKR001C, strain vps1, hits give low values 0.975 | S. cerevisiae deletion strains, locus YKR026C, strain gcn3, hits give low values 1.03 | S. cerevisiae deletion strains, locus YKR091W, strain srl3, hits give low values 1.02 | S. cerevisiae deletion strains, locus YLL001W, strain dnm1, hits give low values 1.03 | S. cerevisiae deletion strains, locus YLL026W, hits give low values 1.01 | S. cerevisiae deletion strains, locus YLL041C, strain sdh2, hits give low values 1.01 | S. cerevisiae deletion strains, locus YLR027C, strain aat2, hits give low values 1.01 | S. cerevisiae deletion strains, locus YLR039C, strain RIC1, hits give low values 0.977 | S. cerevisiae deletion strains, locus YLR058C, strain SHM2, hits give low values 0.954 | S. cerevisiae deletion strains, locus YLR102C, strain apc9, hits give low values 0.98 | S. cerevisiae deletion strains, locus YLR113W, strain HOG1, hits give low values 1.01 | S. cerevisiae deletion strains, locus YLR221C, strain rsa3, hits give low values 1.03 | S. cerevisiae deletion strains, locus YLR258W, strain gsy2, hits give low values 1.02 | S. cerevisiae deletion strains, locus YLR262C, strain YPT6 (second series), hits give low values 1.03 | S. cerevisiae deletion strains, locus YLR262C, strain YPT6, hits give low values 0.899 | S. cerevisiae deletion strains, locus YLR268W, strain sec22, hits give low values 1.04 | S. cerevisiae deletion strains, locus YLR320W, strain mms22, hits give low values 1.03 | S. cerevisiae deletion strains, locus YLR330W, strain CHS5, hits give low values 0.991 | S. cerevisiae deletion strains, locus YLR342W, strain FKS1 (second series), hits give low values 1.07 | S. cerevisiae deletion strains, locus YLR342W, strain FKS1, hits give low values 1.03 | S. cerevisiae deletion strains, locus YLR357W, strain rsc2, hits give low values 1.01 | S. cerevisiae deletion strains, locus YLR370C, strain arc18, hits give low values 1.02 | S. cerevisiae deletion strains, locus YLR371W, strain rom2, hits give low values 0.973 | S. cerevisiae deletion strains, locus YLR384C, strain iki3, hits give low values 1.05 | S. cerevisiae deletion strains, locus YLR418C, strain cdc73, hits give low values 0.973 | S. cerevisiae deletion strains, locus YML016C, strain PPZ1, hits give low values 0.989 | S. cerevisiae deletion strains, locus YML032C, strain rad52, hits give low values 0.951 | S. cerevisiae deletion strains, locus YML120C, strain ndi1, hits give low values 1.02 | S. cerevisiae deletion strains, locus YML124C, strain tub3, hits give low values 0.997 | S. cerevisiae deletion strains, locus YMR058W, strain fet3, hits give low values 1.03 | S. cerevisiae deletion strains, locus YMR078C, strain ctf18, hits give low values 0.99 | S. cerevisiae deletion strains, locus YMR125W, strain sto1, hits give low values 1.03 | S. cerevisiae deletion strains, locus YMR129W, hits give low values 1.02 | S. cerevisiae deletion strains, locus YMR205C, strain PFK2, hits give low values 1.04 | S. cerevisiae deletion strains, locus YMR223W, strain ubp8, hits give low values 0.979 | S. cerevisiae deletion strains, locus YMR231W, strain pep5, hits give low values 1.01 | S. cerevisiae deletion strains, locus YMR263W, strain SAP30, hits give low values 0.985 | S. cerevisiae deletion strains, locus YMR307W, strain GAS1, hits give low values 0.997 | S. cerevisiae deletion strains, locus YNL067W, strain RPL9B, hits give low values 0.981 | S. cerevisiae deletion strains, locus YNL071W, strain lat1, hits give low values 1.02 | S. cerevisiae deletion strains, locus YNL153C, strain GIM3, hits give low values 0.961 | S. cerevisiae deletion strains, locus YNL183C, strain NPR1, hits give low values 0.968 | S. cerevisiae deletion strains, locus YNL209W, strain ssb2, hits give low values 1.02 | S. cerevisiae deletion strains, locus YNL233W, strain BNI4, hits give low values 0.975 | S. cerevisiae deletion strains, locus YNL248C, strain rpa49, hits give low values 1.02 | S. cerevisiae deletion strains, locus YNL250W, strain rad50, hits give low values 0.974 | S. cerevisiae deletion strains, locus YNL271C, strain bni1, hits give low values 0.988 | S. cerevisiae deletion strains, locus YNL298W, strain CLA4, hits give low values 0.981 | S. cerevisiae deletion strains, locus YNL307C, strain MCK1, hits give low values 0.992 | S. cerevisiae deletion strains, locus YNL322C, strain KRE1 (second series), hits give low values 1.02 | S. cerevisiae deletion strains, locus YNR049C, strain mso1, hits give low values 1.02 | S. cerevisiae deletion strains, locus YNR052C, strain pop2, hits give low values 0.983 | S. cerevisiae deletion strains, locus YOL012C, strain htz1 1.92 | S. cerevisiae deletion strains, locus YOL147C, strain pex11, hits give low values 1 | S. cerevisiae deletion strains, locus YOR001W, strain rrp6, hits give low values 1.01 | S. cerevisiae deletion strains, locus YOR061W, strain CKA2, hits give low values 0.96 | S. cerevisiae deletion strains, locus YOR069W, strain VPS5, hits give low values 0.999 | S. cerevisiae deletion strains, locus YOR070C, strain gyp1, hits give low values 1.02 | S. cerevisiae deletion strains, locus YOR080W, strain dia2, hits give low values 1.02 | S. cerevisiae deletion strains, locus YOR083W, strain WHI5, hits give low values 1.03 | S. cerevisiae deletion strains, locus YOR106W, strain vam3, hits give low values 1.02 | S. cerevisiae deletion strains, locus YOR136W, strain idh2, hits give low values 0.995 | S. cerevisiae deletion strains, locus YOR144C, strain elg1, hits give low values 0.986 | S. cerevisiae deletion strains, locus YOR184W, strain ser1, hits give low values 0.971 | S. cerevisiae deletion strains, locus YOR231W, strain MKK1, hits give low values 1.02 | S. cerevisiae deletion strains, locus YOR265W, strain rbl2, hits give low values 1.02 | S. cerevisiae deletion strains, locus YOR270C, strain vph1, hits give low values 1.04 | S. cerevisiae deletion strains, locus YOR290C, strain snf2, hits give low values 1.01 | S. cerevisiae deletion strains, locus YOR316C, strain cot1, hits give low values 0.98 | S. cerevisiae deletion strains, locus YPL051W, strain arl3, hits give low values 1.02 | S. cerevisiae deletion strains, locus YPL055C, strain LGE1, hits give low values 0.957 | S. cerevisiae deletion strains, locus YPL078C, strain atp4, hits give low values 1.02 | S. cerevisiae deletion strains, locus YPL106C, strain sse1, hits give low values 1.01 | S. cerevisiae deletion strains, locus YPL240C, strain hsp82, hits give low values 1.01 | S. cerevisiae deletion strains, locus YPL256C, strain CLN2, hits give low values 1.04 | S. cerevisiae deletion strains, locus YPR119W, strain clb2, hits give low values 0.984 | S. cerevisiae deletion strains, locus YPR141C, strain kar3, hits give low values 0.976 | S. cerevisiae deletion strains, locus YPR163C, strain tif3, hits give low values 0.978 | S. cerevisiae deletion strains, locus YPR167C, strain met16, hits give low values 0.983 | S. cerevisiae deletion strains, strain wtn01, hits give low values 1.02 | S. cerevisiae strains, strain wild type, hits give low values 0.997
